Shown are actives, neighbours in structure and some others; about 21% of the full set was active somewhere.
ClpP mod = qHTS Assay for Activators of ClpP; purified B. subtilis ClpP, FRET peptide cleavage, 20 min; Potency, µM (series often up to 57.5 µM), inactives show at the top dose activity change, negative = active; 1.9% of 340,000 active; AID 651965, 2013; active means well fitted falling curve with a large enough effect; inconclusive means small, poorly fitted or top-dose-only effect; inactive means no such curve, though single readings can be large or run the other way; further: potency means the concentration at half of the fitted maximal effect; the source files actives as falling curves though it sought activators and does not explain the sign; nearly all actives have a fitted effect of over 65% in size
Target sequence (P80244 whole entry, looked up): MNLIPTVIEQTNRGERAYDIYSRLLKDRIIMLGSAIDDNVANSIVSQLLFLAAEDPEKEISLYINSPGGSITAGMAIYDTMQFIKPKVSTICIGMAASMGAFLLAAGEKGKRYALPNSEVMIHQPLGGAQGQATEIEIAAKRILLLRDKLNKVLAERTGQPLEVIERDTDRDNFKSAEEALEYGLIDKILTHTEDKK
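ClpP 10 microg/mL final, pH 8 Tris/KCl buffer with BSA, glycerol, Tween-20; compound pinned in; FRET-FV substrate; RT 20 min; Ex320/Em430; ΔFRET vs ADEP 5.8 microM, DMSO, no enzyme.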
TDP1 cell noCPT = qHTS for Inhibitors of human tyrosyl-DNA phosphodiesterase 1 (TDP1): qHTS in cells in absence of CPT. AID 686978, 2013. Potency, µM (highest dose often 46.2 µM), for the others: at the highest dose activity change, negative = growth inhibition, most hits filed as inhibitors. DT40 Tdp1-/- hTDP1 cells, no CPT, ATP luminescence, 48 h. 15% of 420,000 active; further: potency means the concentration at half of the fitted maximal effect; on the % scale 0 is the no-effect control and ±100 the full control effect; nearly all actives have a fitted effect of over 55% in size
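Chicken DT40 Tdp1-/- cells stably complemented with human TDP1 were seeded at 400 cells/well with DMSO in place of 20 nM camptothecin. After compound pinning, cells grew at least 48 hr at 37 °C; viability read by CellTiter-Glo luminescence.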
D3 antag = blocks the human D3 dopamine receptor | 2.5% of 360,000 active | AID 652054 | P35462 | max response, negative = inhibition, % | D3R cells, DiscoveRx beta-arrestin luminescence, antagonist mode; active compounds read low; in the data active means max response below about -50%; inconclusive means no clear call, values can overlap the other calls; further: on the % scale 0 is the no-effect control and ±100 the full control effect
Target sequence (P35462 whole entry, looked up): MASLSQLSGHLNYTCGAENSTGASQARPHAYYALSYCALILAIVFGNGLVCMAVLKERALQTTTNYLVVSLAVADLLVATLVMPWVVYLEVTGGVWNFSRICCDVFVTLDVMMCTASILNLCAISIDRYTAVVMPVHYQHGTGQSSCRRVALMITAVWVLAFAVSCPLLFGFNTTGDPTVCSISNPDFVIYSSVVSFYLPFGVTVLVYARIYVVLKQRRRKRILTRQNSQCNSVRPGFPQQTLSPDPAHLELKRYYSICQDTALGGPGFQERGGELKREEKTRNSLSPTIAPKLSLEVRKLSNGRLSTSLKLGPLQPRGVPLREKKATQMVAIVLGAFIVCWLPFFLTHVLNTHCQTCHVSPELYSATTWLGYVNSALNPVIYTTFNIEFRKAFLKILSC
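Cells plated overnight at 1500 cells/well, then exposed to library compounds with dopamine controls for 90 minutes at 37 degrees C. DiscoveRx reagent added for 30–60 minutes at room temperature; luminescence read, quantitative HTS format.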
TDP1 cell CPT = growth inhibition of DT40 Tdp1-/-;hTDP1 cells with camptothecin (screen for TDP1 inhibitors) | chicken DT40 Tdp1-/-;hTDP1 cells + 20 nM CPT, ATP luminescence, 48 h | 12% of 420,000 active | Potency, µM (series often up to 46.2 µM), inactives show at the top dose activity change, negative = growth inhibition, usual class: inhibitors; further: potency means the concentration at half of the fitted maximal effect; on the % scale 0 is the no-effect control and ±100 the full control effect; nearly all actives have a fitted effect of over 55% in size
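Cell growth measured by CellTiter-Glo luminescence after a minimum 48 h, 37 C compound exposure with 20 nM CPT in Tdp1-knockout DT40 cells stably expressing hTDP1, seeded 400/well; qHTS titration format.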
IL-1B inflam inh = inflammasome signaling inhibition, IL-1 beta readout; THP-1 LPS/ATP IL-1B secretion, AlphaLISA, 16 h; active compounds read low; activity change, % at 57.5 µM; 4.7% of 360,000 active; AID 743279; in the data active means activity change below about -50%; inconclusive means mostly about -30% to -49%; further: on the % scale 0 is the no-effect control and ±100 the full control effect
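THP-1 cells pretreated 1 hr with compounds (up to 57.5 uM final), then stimulated with LPS (250 ng/mL final) plus ATP (1.25 mM final); secreted IL-1B measured by AlphaLISA after 16 hr, decreased signal indicating inhibition.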
DRD3 agonist = agonists of human D3 dopamine receptor. D3R DiscoveRx beta-arrestin cells, luminescence, 90 min. max activation, %. P35462. 0.58% of 410,000 active; in the data active means max activation above about 30%; further: 0% is about no effect
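Agonist mode: compounds and dopamine controls were applied to plated cells for 90 min at 37 degrees C after an overnight attachment at 1500 cells/well. Luminescent read-out followed 30 - 60 minutes at room temperature with DiscoveRx detection reagent.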
* hit, by the source's call. Unless noted, the call rests on the fitted dose curve; in most records, active means well fitted inhibition curve with a large enough effect; inconclusive means small, poorly fitted or top-dose-only effect; inactive means flat fitted curve, though single readings scatter.

How did CC1(C)SC2c3ccccc3C(=O)N2C1C(=O)O (configuration not stated) do in these assays?
ClpP mod: -1%; TDP1 cell noCPT: -19%; D3 antag: -6; TDP1 cell CPT: -7%; IL-1B inflam inh: -2; DRD3 agonist: -12

What do the screens show for `CC1CCC(Nc2ncnc3onc(-c4ccc(Cl)cc4)c23)CC1` (configuration not stated)?
ClpP mod: 1%; TDP1 cell noCPT: inconclusive; TDP1 cell CPT: inconclusive; DRD3 agonist: 2

What do the screens show for `CCCn1c(CN2CCN(C(=O)OCC)CC2)nc2cc(NC(C)=O)ccc21`?
ClpP mod: -2%; TDP1 cell noCPT: 16µM*; D3 antag: 5; TDP1 cell CPT: inconclusive; IL-1B inflam inh: -3; DRD3 agonist: -2

What do the screens show for `Cc1ccc2nc3c(cc(C(=O)NCCN4CCOCC4)c(=N)n3CCCN3CCOCC3)c(=O)n2c1`?
TDP1 cell noCPT: -14%; D3 antag: 2; TDP1 cell CPT: -7%; IL-1B inflam inh: -8; DRD3 agonist: 2

Results for CCN1CCN(C(c2ccc(C(F)(F)F)cc2)c2ccc3cccnc3c2O)CC1 (configuration not stated) ?
ClpP mod: -2%; TDP1 cell noCPT: 16µM*; D3 antag: inconclusive; TDP1 cell CPT: inconclusive; IL-1B inflam inh: -74*; DRD3 agonist: -37

How did CC(C)(C)C1CCc2c(C(=O)N/N=C/c3cccs3)csc2C1 (configuration not stated) do in these assays?
ClpP mod: 0%; TDP1 cell noCPT: inconclusive; D3 antag: inconclusive; TDP1 cell CPT: 14µM*; IL-1B inflam inh: -1; DRD3 agonist: 32*

Results for CCCc1cc(=O)oc2c3c(ccc12)OCN(Cc1ccc(OC)cc1)C3 ?
ClpP mod: 4%; TDP1 cell noCPT: inconclusive; TDP1 cell CPT: inconclusive; DRD3 agonist: -13

Results for CCC(=O)C1=C(c2ccc(F)cc2)N(C(=O)CC)n2c(nnc2-c2ccc(OC)cc2)S1 ?
ClpP mod: 0%; TDP1 cell noCPT: 2.9µM*; TDP1 cell CPT: 4.1µM*; DRD3 agonist: 2

Results for Cc1ccc(C)c(NC(=S)NC(NC(=O)/C=C/c2ccccc2)C(Cl)(Cl)Cl)c1 (configuration not stated) ?
ClpP mod: 1%; TDP1 cell noCPT: 23µM*; D3 antag: -22; TDP1 cell CPT: inconclusive; IL-1B inflam inh: inconclusive; DRD3 agonist: 0

How did O=C1CN(C(=O)Cc2ccc(F)cc2)C(c2ccccc2)c2cc(Br)ccc2N1 (configuration not stated) do in these assays?
ClpP mod: -3%; TDP1 cell noCPT: inconclusive; TDP1 cell CPT: inconclusive; DRD3 agonist: 6

What do the screens show for `Cc1cc2cc(CN(Cc3ccco3)C(=S)NCC3CCCO3)c(=O)[nH]c2cc1C` (configuration not stated)?
ClpP mod: -22%; TDP1 cell noCPT: 21µM*; D3 antag: 7; TDP1 cell CPT: inconclusive; IL-1B inflam inh: -63*; DRD3 agonist: 2

What do the screens show for `COc1ccc(CNC(=O)C[C@H]2C[C@H](C(=O)N3CCCCC3)[C@@]3(C)c4[nH]c5cc(-c6ccco6)ccc5c4CCN3C2=O)cc1OC`?
ClpP mod: 3%; TDP1 cell noCPT: 18µM*; D3 antag: 12; TDP1 cell CPT: inconclusive; IL-1B inflam inh: 0; DRD3 agonist: -8

How did CCCOC(=O)c1ccc(Nc2c(C(=O)OCC)cnc3c(C)cc(Cl)cc23)cc1 do in these assays?
ClpP mod: -3%; TDP1 cell noCPT: -27%; TDP1 cell CPT: -4%; DRD3 agonist: 4

What do the screens show for `COC(=O)N1CCCCC1c1cc(C(=O)Nc2ccc3c(c2)OCO3)no1` (configuration not stated)?
ClpP mod: 0%; TDP1 cell noCPT: -25%; D3 antag: 0; TDP1 cell CPT: 0%; IL-1B inflam inh: 0; DRD3 agonist: -3

Results for CC1CCN(c2ccc(-c3nc(-c4ccccc4)no3)cc2[N+](=O)[O-])CC1 ?
ClpP mod: -1%; TDP1 cell noCPT: inconclusive; TDP1 cell CPT: inconclusive; DRD3 agonist: 10

What do the screens show for `COc1cc(-c2cccc([C@H]3[C@@H]4C=CC[C@@H](C)[C@@H]4C(=O)N3Cc3ccccc3)c2)cc(OC)c1OC`?
ClpP mod: -14%; TDP1 cell noCPT: 7.3µM*; D3 antag: -19; TDP1 cell CPT: 8.2µM*; IL-1B inflam inh: inconclusive; DRD3 agonist: -53

What do the screens show for `CCCCCCCCCCCCOCCCN`?
TDP1 cell noCPT: inconclusive; TDP1 cell CPT: -21%; DRD3 agonist: -3

How did CCN(c1cccc(C)c1)c1ncnc2nc[nH]c12 do in these assays?
ClpP mod: 2%; TDP1 cell noCPT: -30%; D3 antag: -4; TDP1 cell CPT: -28%; IL-1B inflam inh: -4; DRD3 agonist: -4

Results for CN(C)c1cccc2c1C(=O)c1ccccc1C2=O ?
ClpP mod: -1%; TDP1 cell noCPT: inconclusive; D3 antag: -21; TDP1 cell CPT: -30%; IL-1B inflam inh: inconclusive; DRD3 agonist: -4

Results for CC(O)[C@H]1CC[C@H]2[C@@H]3CC[C@@H]4C[C@@H](O)CC[C@]4(C)[C@H]3CC[C@]12C (some centres not stated) ?
TDP1 cell noCPT: -9%; TDP1 cell CPT: -1%; DRD3 agonist: 13

Results for ClCc1nnc(-c2cc3c(s2)CCCC3)o1 ?
ClpP mod: -10%; TDP1 cell noCPT: 16µM*; D3 antag: -11; TDP1 cell CPT: 10µM*; IL-1B inflam inh: -105*; DRD3 agonist: -8

What do the screens show for `Cc1cc(C)cc(NC(=O)COC(=O)c2cccc(S(=O)(=O)N3CCCCC3)c2)c1`?
ClpP mod: 0%; TDP1 cell noCPT: -1%; D3 antag: -3; TDP1 cell CPT: 9%; IL-1B inflam inh: 2; DRD3 agonist: 0

How did COc1cc(/C=C/C(=O)Nc2ccc3[nH]c(=O)[nH]c3c2)cc(OC)c1OC do in these assays?
ClpP mod: -6%; TDP1 cell noCPT: 2%; D3 antag: -2; TDP1 cell CPT: 3%; IL-1B inflam inh: -72*; DRD3 agonist: 1

What do the screens show for `CCOc1cc(/C=N/Nc2nnc(C)n2N)ccc1OC(C)=O`?
ClpP mod: -1%; TDP1 cell noCPT: 16µM*; D3 antag: inconclusive; TDP1 cell CPT: inconclusive; IL-1B inflam inh: 18; DRD3 agonist: -4

What do the screens show for `O=C1CCCC2=C1C(c1ccc(O)c(Br)c1)C1=C(CCCC1=O)N2c1ccccc1`?
TDP1 cell noCPT: 23µM*; D3 antag: -2; TDP1 cell CPT: inconclusive; IL-1B inflam inh: -8; DRD3 agonist: 10
